Screening results deposited in PubChem BioAssay by National Center for Advancing Translational Sciences (NCATS).
Compounds with a hit are over-represented: about 5% of the library has one in this group of screens.
VACV Venus inh: inhibitors of vaccinia virus (Venus reporter) | Potency, µM (series often up to 36.5 µM), most hits filed as inhibitors | 330,000 compounds, 0.46% hits | Vaccinia virus Venus reporter expression, fluorescence; calls by dose curve; tested in A549 cells; also: nearly all actives have a fitted effect of over 30% in size
HCMV inh: inhibitors of human cytomegalovirus; HFF cells, HCMV-luciferase reporter, 72 h; active compounds read low; activity change, negative = inhibition, % at 57.5 µM; 410,000 compounds, 4.5% hits; AID 1259415; in the data active = activity change below about -60%; inconclusive = no clear call, values can overlap the other calls; inactive = above about -39%
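Inhibition of viral replication was scored as loss of reporter luminescence in HFFs infected with HCMV-luciferase (MOI 1 PFU/cell) for 72 h; compounds tested at 2 doses, normalized to buffer and Salinomycin controls.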
TbPYK inhibitor: blocks Trypanosoma brucei pyruvate kinase | Q57TT1 | TbPYK enzyme, Kinase-Glo Plus ATP luminescence, 45 min | Potency, µM (titrated, usually from 76.8 µM), actives largely listed as inhibitors | 410,000 compounds, 0.12% hits | AID 624173; also: nearly all actives have a fitted effect of over 50% in size
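ADP (130 uM final) triggers the TbPYK reaction after compound addition; incubation is 45 min at room temperature. Kinase-Glo Plus is then added and luminescence imaged. Normalized data are fitted to concentration-effect curves.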
Vaccinia mCherry: vaccinia inhibition (mCherry reporter). Potency, µM (doses to about 36.5 µM), usual class: inhibitors. 310,000 compounds, 0.63% hits. Vaccinia virus mCherry reporter infection, fluorescence; calls by dose curve; tested in A549 cells; also: nearly all actives have a fitted effect of over 35% in size
LmPK inh: blocks Leishmania mexicana pyruvate kinase activity. Q27686. purified LmPK, Kinase-Glo ATP luminescence, 1 h. Potency, µM (doses to about 57.5 µM), usual class: inhibitors. 290,000 compounds, 0.37% hits
Target sequence (Q27686 whole entry, looked up): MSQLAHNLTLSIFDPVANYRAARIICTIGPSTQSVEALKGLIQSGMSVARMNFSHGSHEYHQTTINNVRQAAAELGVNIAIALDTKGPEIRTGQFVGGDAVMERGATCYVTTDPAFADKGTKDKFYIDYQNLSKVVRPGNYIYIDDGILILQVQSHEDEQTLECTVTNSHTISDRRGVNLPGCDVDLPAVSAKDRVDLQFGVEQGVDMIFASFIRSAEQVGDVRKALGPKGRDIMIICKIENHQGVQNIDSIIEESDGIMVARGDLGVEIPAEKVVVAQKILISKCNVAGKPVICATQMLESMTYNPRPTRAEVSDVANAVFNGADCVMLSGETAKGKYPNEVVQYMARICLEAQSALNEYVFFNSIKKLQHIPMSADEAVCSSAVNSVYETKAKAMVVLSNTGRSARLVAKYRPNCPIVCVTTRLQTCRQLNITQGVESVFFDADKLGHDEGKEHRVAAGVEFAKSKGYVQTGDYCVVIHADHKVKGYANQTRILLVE
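qHTS format; LmPK 0.1 nM; substrates PEP 0.5 mM and ADP 0.1 mM. One-hour room-temperature incubation, then coupled luciferase luminescence; 0.5 nM enzyme wells mark activation.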
A number is an active result; . = inactive; ? = inconclusive; / = no result shown; [ ] = another dose, or the depositor's remark. Unless noted, calls follow the shape of the dose curve; as a rule, active = well fitted curve in the direction sought with a large enough effect; inconclusive = small, poorly fitted or top-dose-only effect, or another doubt; inactive = no such curve, though single readings can be large; an effect the other way counts as inactive or inconclusive.

SMILES	VACV Venus inh	HCMV inh	TbPYK inhibitor	Vaccinia mCherry	LmPK inh
NC(=O)CCC1NC(=S)N(Cc2ccccc2)C1=O (stereo not given)	.	-67	.	.	.
CC1(C)Cc2ccccc2C(NN=C2CCCC2)=N1	.	.	.	.	.
Oc1cccc2ccc(Nc3ccccn3)nc12	/	-103	.	/	.
CCCCN1C(=O)C(O)(CC(=O)c2ccc(C)cc2C)c2cc(Br)ccc21 (stereo not given)	.	.	.	?	/
CCCC(=O)Nc1nnc(SCC)s1	.	.	.	.	.
COc1ccccc1NS(=O)(=O)c1cc(NC(=O)Nc2ccc(Cl)cc2Cl)ccc1N1CCCCC1	.	-62	.	.	.
CC1=C(C(=O)OCC2CCCO2)C(c2coc3ccc(C)cc3c2=O)C2=C(CCCC2=O)N1 (stereo not given)	.	.	.	.	.
O=C(CCCCCn1c(=S)[nH]c2ccc(N3CCOCC3)cc2c1=O)NCc1ccc(Cl)cc1	.	-75	.	.	.
CN(CCO)C(=O)c1nc[nH]c1C(=O)N1CCN(c2ccccc2)CC1	/	.	/	/	/
Clc1ccc(-c2cn3ccccc3n2)cc1	/	.	.	/	.
CC(=O)c1ccc(-c2nc3c4ccccc4ccn3c2C(C)=O)o1	.	-65	.	.	.
CCc1cccc(C)c1NC(=O)CN1CCN(Cc2ccccc2Cl)S1(=O)=O	.	.	.[15.4 µM]	.	/
O=S(=O)(c1ccccc1)N1CCN=C1SCc1ccc(Cl)c(Cl)c1	?	-74.2	.	.	.
CCCc1nnc(SCC(=O)N2CCOCC2)n1CC1CCCO1 (stereo not given)	.	-68.4	.	.	.
O=C(CC1Nc2c3ccccc3nc(=S)n2C1=O)NC1CCCCC1 (stereo not given)	/	-64	/	/	.
COc1ccc2[nH]c(=O)c(CN(CCO)S(=O)(=O)c3ccc(C)cc3)cc2c1	.	.	.	.	.
COCC(C)n1c(SCC(=O)N2CC(=O)Nc3ccccc32)nc2ccccc2c1=O (stereo not given)	/	.	.	/	/
CN(C)S(=O)(=O)N1CCC(Oc2ccc(C(=O)NC3CCOC(C)(C)C3)cc2)CC1 (stereo not given)	/	.	.	/	.
COc1ccc2c(c1)OC(O)(C(F)(F)F)CC2=O (stereo not given)	.	.	.	.	.
O=C(c1ccc(S(=O)(=O)Cc2ccccc2F)c([N+](=O)[O-])c1)N1CCCCCC1	.	?	.	?	.
Cc1ccc(-n2nc3ccc(NC(=O)c4cc5ccccc5o4)cc3n2)cc1	.	.	.	.	/
COc1cc(C(=O)OCC(=O)c2cc(C)n(C)c2C)cc(NC(=O)c2ccco2)c1OC	/	?	/	/	.
Cc1ccc(Nc2cc(C)nn2-c2nc(C)cc(=O)[nH]2)cc1	?	/	.	2.2µM	.
O=[N+]([O-])c1cc(Cl)cc(/C=N\Nc2ccccn2)c1O	?	-103	?	2.2µM	.
COc1ccc(C(O)(CC(C)C)C(CN2CCOCC2)c2ccccc2)cc1 (stereo not given)	?	-82.7	.	.	.
SMILES	VACV Venus inh	HCMV inh	TbPYK inhibitor	Vaccinia mCherry	LmPK inh
c1ccc2c(c1)-c1cccc3cccc-2c13	.	.	.	.	/
COc1ccc(NC(=O)C2(C)Cc3c(-c4cccc(NC(C)=O)c4)ccnc3O2)cn1 (stereo not given)	.	-71.6	.	?	/
O=C(c1ccccc1)C(CN1CCCCC1)c1ccccc1 (stereo not given)	?	-68	.	?	/
Cc1ccccc1Nc1nnc(-c2ccc(C)c(S(=O)(=O)NCC3CCCO3)c2)c2ccccc12 (stereo not given)	.	-76	.	.	/
Cc1cc(C)c(OCCCCN(C)Cc2ccccc2)c(C)c1	/	-61	.	/	.
CCN1CCN(C(=O)c2cccc(OC3CCN(S(=O)(=O)N(C)C)CC3)c2)CC1	.	.	.	.	.
Cc1ccc(CN2CCN(Cc3cn(C)nc3C)CC2CCO)o1 (stereo not given)	/	.	.	/	.
O=C(O)c1[nH]n(-c2ccc(S(=O)(=O)O)cc2)c(=O)c1N=Nc1ccc(S(=O)(=O)O)cc1	.	/	.	.	/
O=C(Nc1ccc(F)c(Cl)c1)N(Cc1ccc2c(c1)OCO2)C1CCN(Cc2ccccc2)CC1	.	.	.	.	/
CC(=O)/C(=C\Nc1ccc(OCc2ccccc2)cc1)c1ccccc1	.	.	.	.	.
CNC(=O)CN1C(=O)CSc2ncccc21	.	?	.	.	.
CCOC(=O)c1c(S(=O)(=O)NCC(=O)Nc2ccc(C(C)=O)cc2)c(C)n(C)c1C	.	.	.	.	/
CNc1ccc(Br)cc(C(=O)/C=C/c2cccc(OC)c2)c1=O	/	-85	.	/	.
O=c1[nH]c(-c2ccccc2)ncc1OCc1ccccc1	.	-63	.	.	/
Cc1cc(/C(N)=N/OC(=O)c2ccc(Cl)cc2)no1	.	.	.	.	15.8µM
CCCSc1oc(-c2ccco2)nc1S(=O)(=O)c1ccc(Br)cc1	.	.	.	.	/
CCOc1ccc(-n2cc(-c3ccccc3)c3c(N4CCC(C)CC4)ncnc32)cc1	.	-62.6	.	.	/
Cc1ccc(C(C)C)c(OCC(O)CN(C)Cc2ccccc2)c1 (stereo not given)	?	-70	.	.	.
COc1cc(C2Nc3c(C)cc(C)cc3-c3cc(C)nn32)cc(OC)c1O (stereo not given)	?	.	.	.	/
CCOc1ccc(S(=O)(=O)N2CCN(C)CC2)cc1NC(=O)c1ccccc1F	.	.	.	.	.
NC(=O)CCCn1c(C(=O)c2cc(Cl)c(N)c(Cl)c2)c2ccc([N+](=O)[O-])cc2[n+]1[O-]	11.2µM	.	.	?	/
COc1cccc(CC(=O)Nc2ccc3nc(Nc4cccc(C(F)(F)F)c4)cc(C)c3c2)c1	.	-71.8	.	.	/
COc1ccccc1NC(=O)CN1CCN(CC(=O)Nc2ccc(S(N)(=O)=O)cc2)CC1	/	-64	.	/	.
CCC1CN2CCc3cc(OC)c(OC)cc3C2CC1CC1NCCc2cc(OC)c(OC)cc21 (stereo not given)	2.5µM	/	/	2.2µM	/
COc1ccc2c(c1)c1c(c(=O)n(-c3cccc(Cl)c3)c(=O)n1C)n2C	.	.	.	.	/
COc1cccc(C(=O)Nc2cccc(NC(=O)c3ccccc3Cl)c2)c1	/	-97	.	/	.
Cc1ccc(CS(=O)(=O)c2ncc(Cl)c(C(=O)Nc3nc4ccc(F)cc4s3)n2)cc1	?	-93	.	?	/
COc1ccc(OC)c(CNS(=O)(=O)c2ccc(-c3cc(C(F)(F)F)on3)s2)c1	.	-70	.	.	/
